High-throughput results from PubChem.
IL1B secr inh: inhibitors of inflammasome signaling (IL-1 beta secretion). THP-1 LPS/ATP IL-1B secretion, AlphaLISA, 16 h; hits give low values. activity change, % at 57.5 µM. hit rate 4.7% among 360,000. AID 743279; in the data active = activity change below about -50%; inconclusive = mostly about -30% to -49%; also: % is scaled to controls: 0 for no effect and ±100 for the full control effect
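THP-1 cells pretreated 1 hr with compounds (up to 57.5 uM final), then stimulated with LPS (250 ng/mL final) plus ATP (1.25 mM final); secreted IL-1B measured by AlphaLISA after 16 hr, decreased signal indicating inhibition.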
TGFb SMAD3 inh: TGF-b pathway inhibition; HepG2 CAGA-GFP TGF-b/SMAD3 reporter, GFP fluorescence, 18 h; TGF-beta stimulated, 500 pg/mL final; Potency, µM (highest dose often 46.1 µM), without a hit: at the top dose activity, negative = inhibition, hits mostly inhibitors; hit rate 1.2% among 410,000; also: potency is read from the fitted curve at half-maximal effect; % is scaled to controls: 0 for no effect and ±100 for the full control effect; nearly all actives have a fitted effect of over 65% in size
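Per well, imaged GFP fluorescence of HEPG2 CAGA-GFP cells gives the signal; cells get compound, then TGF-beta (500 pg/mL final), 18 h at 37 degrees C; %Activity versus -TGF-beta and +DMSO controls.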
HepG2 viability: counter-screen for TGF-b inhibitors: cytotoxicity in HepG2 cells | HepG2 CAGA-GFP viability, ATP luminescence, 18 h | Potency, µM (doses to about 46.1 µM), inactives show at the highest dose activity change, negative = cytotoxicity, hits mostly cytotoxic | hit rate 0.76% among 410,000 | AID 588856; also: potency is read from the fitted curve at half-maximal effect
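CellTiter-Glo luminescence gave cytotoxicity after 18 hours at 37 degrees C. The cells were HepG2 CAGA-GFP in 1% FBS DMEM, stimulated with 500 pg/mL TGF-beta after compound addition. %Activity was normalised to no-cell wells (complete cell-killing) and DMSO (no toxicity), and curves were fitted and classified.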
TDP1 cell noCPT: qHTS for Inhibitors of human tyrosyl-DNA phosphodiesterase 1 (TDP1): qHTS in cells in absence of CPT; Potency, µM (highest dose often 46.2 µM), for inactives: at the highest dose activity change, negative = growth inhibition, hits mostly inhibitors; hit rate 15% among 420,000; DT40 Tdp1-/- hTDP1 cells, no CPT, ATP luminescence, 48 h; also: potency is read from the fitted curve at half-maximal effect; % is scaled to controls: 0 for no effect and ±100 for the full control effect; nearly all actives have a fitted effect of over 55% in size
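Stably hTDP1-transfected Tdp1-null chicken DT40 cells were treated with library compounds minus camptothecin and grown for at least 48 hr at 37 °C, after which cellular ATP was quantified by luminescence.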
TDP1 cell CPT: DT40-hTDP1 cell growth loss with CPT; hit rate 12% among 420,000; Potency, µM (series often up to 46.2 µM), without a hit: top-dose activity change, negative = growth inhibition, most hits filed as inhibitors; chicken DT40 Tdp1-/-;hTDP1 cells + 20 nM CPT, ATP luminescence, 48 h; AID 686979; also: potency is read from the fitted curve at half-maximal effect; % is scaled to controls: 0 for no effect and ±100 for the full control effect; nearly all actives have a fitted effect of over 55% in size
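Chicken DT40 Tdp1-/- cells stably complemented with human TDP1 were seeded at 400 cells/well in medium containing 20 nM camptothecin, exposed to pin-transferred compounds, and grown at 37 °C for at least 48 hr. Viability was read as ATP luminescence.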
S-ASM inh: blocks human secretory acid sphingomyelinase. placental ASM, HMU-PC fluorogenic substrate, 60 min. Potency, µM (series often up to 57.5 µM), for inactives: at the top dose activity change, negative = inhibition, actives largely listed as inhibitors. hit rate 0.006% among 340,000. AID 504937; also: potency is read from the fitted curve at half-maximal effect
Target sequence (P17405 47-631 limits assumed): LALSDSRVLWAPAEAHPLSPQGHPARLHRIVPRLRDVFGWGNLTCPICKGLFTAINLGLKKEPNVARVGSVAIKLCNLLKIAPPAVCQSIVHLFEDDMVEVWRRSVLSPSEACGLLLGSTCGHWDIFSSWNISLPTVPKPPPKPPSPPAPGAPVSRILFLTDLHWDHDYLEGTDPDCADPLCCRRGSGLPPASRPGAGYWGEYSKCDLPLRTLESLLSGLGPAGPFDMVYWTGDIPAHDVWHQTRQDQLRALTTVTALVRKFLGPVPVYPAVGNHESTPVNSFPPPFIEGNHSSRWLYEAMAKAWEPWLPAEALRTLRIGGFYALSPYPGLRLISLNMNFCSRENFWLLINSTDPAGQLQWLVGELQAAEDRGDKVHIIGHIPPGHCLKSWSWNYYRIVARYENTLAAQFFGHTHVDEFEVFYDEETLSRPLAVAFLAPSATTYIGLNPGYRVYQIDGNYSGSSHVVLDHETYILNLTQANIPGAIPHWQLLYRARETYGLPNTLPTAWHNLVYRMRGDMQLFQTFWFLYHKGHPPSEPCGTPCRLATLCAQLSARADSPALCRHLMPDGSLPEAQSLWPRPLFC
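Fluorogenic HMU-PC substrate (9 uM final) is turned over by placental ASM in 60 min at 37 C after a 10 min compound preincubation. Reaction ended by alkaline stop (pH 10), with fluorescence read at 386/447 nm.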
The depositor's hits bear a star; ? = inconclusive; . = no result shown; ! = not confirmed by another sample. Rows were chosen to be rich in hits. Some 19% of all compounds tested hit in one or more screens of this group. Unless noted, calls follow the shape of the dose curve; as a rule, active = well fitted curve in the direction sought with a large enough effect; inconclusive = small, poorly fitted or top-dose-only effect, or another doubt; inactive = no such curve, though single readings can be large; an effect the other way counts as inactive or inconclusive.

SMILES	IL1B secr inh	TGFb SMAD3 inh	HepG2 viability	TDP1 cell noCPT	TDP1 cell CPT	S-ASM inh
CCC1CCCCN1S(=O)(=O)c1ccc2c(c1)CCN2C(C)=O (stereo not drawn)	5	-5%	-10%	-18%	?	-1%
COc1ccc(/C=C2/N=C3CCCCCN3C2=O)cc1OC	-4	3%	0%	29µM*	?	11%
Fc1ccc(Nc2nc(-c3ccncc3)nc3ccccc23)cc1	39	-9%	-5%	?	?	9%
CCc1cc2c(COC(=O)c3cc(S(=O)(=O)N4CCOCC4)ccc3F)cc(=O)oc2cc1O	-77*	1%	-1%	?	18µM*	440%
CCN(c1ccccc1)S(=O)(=O)c1ccc(Cl)c(NC(=O)COC(=O)c2ccc(O)cc2)c1	-3	-5%	-4%	?	?	-6%
NC(=O)c1ncn([C@@H]2O[C@H](CNCc3ccc(OCC(=O)Nc4nccs4)cc3)[C@@H](O)[C@H]2O)n1	13	-7%	3%	-5%	-10%	5%
CCc1ccc(NC(=O)CN2C(=O)C(c3ccc(Cl)cc3)=NC23CCCCC3)cc1	.	.	-14%	?	?	.
CSc1ncc(CN2CCc3c([nH]c4ccccc34)C2c2cccc(O)c2)cn1 (stereo not drawn)	7	11µM*	-80%	26µM*	?	-22%
Cc1ccc(NC(=O)Cn2c(=O)n(CCc3ccccc3)c(=O)c3sc4ccccc4c32)cc1C	.	-11%	-3%	-7%	-2%	.
Cc1nc(NCc2ccc3c(c2)OCO3)c2oc3ccccc3c2n1	-52*	?	-30%	-26%	-21%	-5%
COc1ccc(NC(=O)c2csnn2)cc1Cl	.	.	-14%	?	?	.
C/C=C(\C)C(=O)OC(C)(C)[C@H]1Cc2cc3ccc(=O)oc3cc2O1	-22	0%	-41%	?	23µM*	2%
Cc1ccc(C)c(N2CCN(C(=O)c3ccc(CS(=O)(=O)c4ccccc4C)o3)CC2)c1	1	-18%	-44%	18µM*	18µM*	-6%
CCOC(=O)/C=c1/s/c(=C/c2ccc3cc(OC)ccc3c2)c(=O)n1CC(=O)NCC1CCCO1 (stereo not drawn)	0	6%	15%	10µM*	16µM*	141%
CCOC(=O)C1=CN(Cc2ccco2)S(=O)(=O)NC1c1ccc(Br)cc1F (stereo not drawn)	7	-18%	-68%	?	-22%	-19%
O=S(=O)(c1ccccc1Br)N(Cc1ccccc1)Cc1ccco1	.	?	-24%	.	.	.
Cc1cc(OCC(=O)Nc2cc(-c3nc4ccccc4[nH]3)ccc2C)ccc1Cl	.	.	11µM*	7.3µM*	15µM*	.
O=C(Nc1cccnc1)C1Cc2c(-c3ccccc3Oc3ccccc3)ccnc2O1 (stereo not drawn)	?	-21%	-22%	23µM*	?	.
Cc1c2c(=O)n(-c3nc4ccccc4s3)nc-2cc(O)n1Cc1ccccc1	0	-7%	2%	15µM*	21µM*	1%
CC(C)(C)C(=O)O/N=C(\N)c1ccc(Oc2cc(Cl)cc(Cl)c2)c([N+](=O)[O-])c1	-61*	1%	-3%	?	?	-4%
